Most compounds without a hit are left out; they make up all but 16% or so of the library.
uPA surface inh: qHTS for Inhibitors of Cell Surface uPA Generation; cell surface uPA generation assay, qHTS; Potency, µM (doses to about 38.3 µM), most hits filed as inhibitors; actives 0.31% (n = 330,000); active = well fitted inhibition curve with a large enough effect; inconclusive = small, poorly fitted or top-dose-only effect; inactive = no such curve, though single readings can be large or run the other way; tested in mouse RAW 264.7 cells; note: nearly all actives have a fitted effect of over 55% in size
TDP1 cell noCPT: qHTS for Inhibitors of human tyrosyl-DNA phosphodiesterase 1 (TDP1): qHTS in cells in absence of CPT. AID 686978, 2013. Potency, µM (titrated, usually from 46.2 µM), hits mostly inhibitors. DT40 Tdp1-/- hTDP1 cells, no CPT, ATP luminescence, 48 h. actives 15% (n = 420,000); note: nearly all actives have a fitted effect of over 55% in size
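Chicken DT40 Tdp1-/- cells stably complemented with human TDP1 were seeded at 400 cells/well with DMSO in place of 20 nM camptothecin. After compound pinning, cells grew at least 48 hr at 37 °C; viability read by CellTiter-Glo luminescence.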
TDP1 inh: qHTS Assay for Inhibitors of Tyrosyl-DNA Phosphodiesterase (TDP1) | recombinant TDP1, AlphaScreen DNA substrate cleavage | Potency, µM (top dose mostly 130 µM), most hits filed as inhibitors | actives 0.28% (n = 350,000) | AID 485290, 2010; note: nearly all actives have a fitted effect of over 40% in size
Target sequence (Q9NUW8 whole entry, looked up): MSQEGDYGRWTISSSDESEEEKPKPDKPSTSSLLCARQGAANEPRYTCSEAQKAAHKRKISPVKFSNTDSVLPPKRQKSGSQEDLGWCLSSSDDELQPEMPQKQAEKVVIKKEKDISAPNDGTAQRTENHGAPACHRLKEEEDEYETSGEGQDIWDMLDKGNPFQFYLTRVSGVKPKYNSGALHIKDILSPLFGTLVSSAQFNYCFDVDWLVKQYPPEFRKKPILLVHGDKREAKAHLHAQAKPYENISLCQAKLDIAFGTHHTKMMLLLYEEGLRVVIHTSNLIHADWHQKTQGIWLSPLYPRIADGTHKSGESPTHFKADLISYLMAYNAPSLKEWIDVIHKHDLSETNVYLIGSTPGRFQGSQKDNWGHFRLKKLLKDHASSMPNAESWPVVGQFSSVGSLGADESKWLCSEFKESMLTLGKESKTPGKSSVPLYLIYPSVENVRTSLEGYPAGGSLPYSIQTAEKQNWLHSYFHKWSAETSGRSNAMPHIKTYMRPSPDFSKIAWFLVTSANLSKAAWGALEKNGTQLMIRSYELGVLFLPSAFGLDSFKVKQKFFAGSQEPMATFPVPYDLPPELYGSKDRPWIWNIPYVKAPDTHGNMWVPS
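Signal: AlphaScreen proximity between streptavidin donor and anti-FITC acceptor beads on intact substrate. Reaction: Tdp1 1 nM, substrate 15 nM final, 5 min RT after 15 min compound preincubation.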
TDP1 cell CPT: qHTS for Inhibitors of human tyrosyl-DNA phosphodiesterase 1 (TDP1): qHTS in cells in presence of CPT; actives 12% (n = 420,000); Potency, µM (highest dose often 46.2 µM), usual class: inhibitors; AID 686979, 2013; chicken DT40 Tdp1-/-;hTDP1 cells + 20 nM CPT, ATP luminescence, 48 h; note: nearly all actives have a fitted effect of over 55% in size
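Chicken DT40 Tdp1-/- cells stably complemented with human TDP1 were seeded at 400 cells/well in medium containing 20 nM camptothecin, exposed to pin-transferred compounds, and grown at 37 °C for at least 48 hr. Viability was read as ATP luminescence.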
miR-21 act: qHTS Assay for Modulators of miRNAs and/orActivators of miR-21 | Potency, µM (top dose mostly 38.3 µM), actives largely listed as activators | AID 2288, 2010 | HeLa miR-21 FLuc reporter, luciferase, 48 h | 340,000 tested, under 10 active;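 note: miR-21 action dims this reporter so a rising signal means less miR-21 action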
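HeLa miR-21-FLuc reporter line, endogenous miR-21; 2000 cells/well in DMEM/10% FBS; compound titration up to ~40uM final, 48 h, 37 degree Celsius; luciferase detection reagent, 15 min lysis, CCD luminescence.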
Each line names hits and unclear results; the compound was inactive in the other large screens. Unless noted, calls come from the whole dose curve; as a rule, active = well fitted curve in the direction sought with a large enough effect; inconclusive = small, poorly fitted or top-dose-only effect, or another doubt; inactive = no such curve, though single readings can be large; an effect the other way counts as inactive or inconclusive.

CCOc1cc(/C=N/NC(=O)c2ccc(CN3CCOCC3)cc2)ccc1OCc1ccccc1	TDP1 cell noCPT 18µM, TDP1 cell CPT inconclusive
CCOCCCn1c(SCC(=O)Nc2ccc3[nH]c(=O)[nH]c3c2)nc2ccccc2c1=O	TDP1 cell CPT inconclusive (no result: TDP1 inh, miR-21 act)
CCOC(=O)N1CCC(=C2c3ccc(Cl)cc3CCc3cccnc32)CC1	TDP1 cell noCPT 13µM, TDP1 cell CPT 21µM
CCOc1ccc(N(CC(=O)NC2CC3CCC2C3)S(=O)(=O)c2ccc(C)cc2)cc1 (stereo not drawn)	TDP1 cell noCPT inconclusive, TDP1 cell CPT 16.4µM
CCNC(=O)NC(=O)COC(=O)c1ccccc1SCC(=O)NC(=O)NCC	TDP1 cell noCPT 15µM, TDP1 cell CPT 21µM
Cc1cc[n+](CCC2CCCCC2)cc1	TDP1 cell noCPT 11µM, TDP1 cell CPT 10µM (no result: uPA surface inh, TDP1 inh, miR-21 act)
CC1CCN(C(=O)c2cc3nc(-c4ccccc4)cc(-c4ccccc4)n3n2)CC1	TDP1 cell noCPT 29µM, TDP1 cell CPT 16µM (no result: uPA surface inh, TDP1 inh)
COc1cc2ccccc2cc1C(=O)Nc1cccc(-c2nc3cc(C)c(C)cc3o2)c1C	none (no result: uPA surface inh, TDP1 inh)
CCN1C(=O)C(c2ccc(O)cc2)(c2ccc(O)cc2)c2ccccc21	none
Cc1ccc(S(=O)(=O)N2CCN(C(=O)CSc3nncs3)CC2)cc1	none
CCCC(=O)Nc1nc(C)c(-c2csc(Nc3ccccc3OC)n2)s1	TDP1 cell noCPT inconclusive
COc1ccc(CCNC(=O)[C@H](C)N2C(=O)N3CCc4c([nH]c5ccccc45)[C@@]3(C)C2=O)cc1	uPA surface inh inconclusive, TDP1 cell noCPT 16µM, TDP1 cell CPT 21µM (no result: TDP1 inh)
CCC(=O)Nc1nc2ccc3nc(C)sc3c2s1	TDP1 cell noCPT 21µM, TDP1 cell CPT inconclusive
CC1CCCC(NC(=O)CN2C(=O)NC(Cc3c[nH]c4ccccc34)C2=O)C1C (stereo not drawn)	none (no result: miR-21 act)
Cc1cccc(CSc2cn(CC(=O)N3CCCCCC3)c3ccccc23)c1	TDP1 cell noCPT inconclusive, TDP1 cell CPT inconclusive (no result: uPA surface inh)
O=c1cnn([C@@H]2O[C@H](CO)[C@@H](O)[C@H]2O)c(=O)[nH]1	uPA surface inh inconclusive, TDP1 cell noCPT 2.3µM, TDP1 cell CPT 12µM, miR-21 act inconclusive
O=C(CCN1C(=O)/C(=C\C=C\c2ccccc2)SC1=S)Nc1cccc(C(=O)O)c1	uPA surface inh inconclusive, TDP1 inh inconclusive
Cc1c(S(=O)(=O)N2CCC(C)CC2)c(=O)n(C)c(=O)n1C	none (no result: TDP1 inh, miR-21 act)
CC(C)n1c(N2CCN(C(=O)NCc3ccccc3)CC2)nc2ccccc21	TDP1 cell noCPT 23µM, TDP1 cell CPT inconclusive
Cc1cccc(NC(=O)c2nc[nH]c2C(=O)Nc2ccccc2[N+](=O)[O-])c1	TDP1 cell noCPT 2.9µM, TDP1 cell CPT 6.5µM
Cc1cccc(C)c1NC(=O)c1sc(N)nc1-c1ccccc1	none
N#Cc1c(NC(=S)NC(=O)c2ccccc2)sc2c1CCN(CCc1ccccc1)C2	none (no result: uPA surface inh, TDP1 cell noCPT, TDP1 cell CPT)
CCCNC(=O)c1cc(C2CCCCN2C(=O)c2ccc(NC(C)=O)cc2)on1 (stereo not drawn)	none (no result: uPA surface inh, TDP1 inh, miR-21 act)
O=C(c1ccc2c(c1)OCCO2)N(Cc1cccnc1)c1nc2ccc(Cl)cc2s1	none (no result: uPA surface inh)
O=C(NCC(c1cccnc1)N1CCN(c2ccccc2F)CC1)c1cccc(Cl)c1 (stereo not drawn)	TDP1 cell noCPT 16.4µM, TDP1 cell CPT 20.6µM
COc1cc(/C=C(\C#N)C(=O)Nc2cc(C(F)(F)F)ccc2Cl)ccc1OCC(=O)Nc1cccc(C(F)(F)F)c1	TDP1 cell noCPT inconclusive, TDP1 cell CPT 23µM
COc1ccc(Br)cc1CN1CCN(Cc2c[nH]c3ccccc23)CC1	TDP1 cell noCPT 7.3µM, TDP1 cell CPT 4.6µM (no result: TDP1 inh)
COc1cc(OC)c(NS(=O)(=O)c2cc(-c3cnc(C)o3)ccc2OC)cc1Cl	TDP1 cell noCPT 13µM, TDP1 cell CPT 21µM (no result: uPA surface inh)
O=C(NCC(c1cccnc1)N1CCOCC1)c1cccc(Cl)c1 (stereo not drawn)	none
NC(=O)NCC1CC1	none
O=C(c1cc(C2CC2)nn1-c1ccccc1)N1CCN(c2ccccc2O)CC1	TDP1 cell noCPT 16µM, TDP1 cell CPT inconclusive (no result: miR-21 act)
CCCCN(CCCNC(=O)CN1C(=O)COc2ccc(S(=O)(=O)N3CCC(C)CC3)cc21)Cc1ccccc1	uPA surface inh inconclusive, TDP1 cell noCPT inconclusive, TDP1 cell CPT inconclusive
CCc1nnc(NC(=O)C2CC(=O)N(C3CCCCC3)C2)s1 (stereo not drawn)	TDP1 inh 22µM
O=C(Nc1cccnc1)c1ccc(Cl)c(S(=O)(=O)N2CCCCC2)c1	TDP1 cell CPT inconclusive
CCC(=O)O[C@]1(C(=O)CCl)[C@@H](C)C[C@H]2[C@@H]3C[C@H](F)C4=CC(=O)C=C[C@]4(C)[C@@]3(F)[C@@H](O)C[C@@]21C	TDP1 cell noCPT 18.8µM, TDP1 cell CPT inconclusive (no result: uPA surface inh, TDP1 inh, miR-21 act)
COc1ccc(C(=O)CCNc2cccc(Cl)c2)cc1	TDP1 cell noCPT inconclusive, TDP1 cell CPT inconclusive
C(=NNc1ccc2ccccc2n1)c1ccccn1	TDP1 cell noCPT 1µM, TDP1 cell CPT 1.6µM (no result: uPA surface inh, TDP1 inh, miR-21 act)
S=c1[nH]cnc2scc(-c3ccc(Cl)cc3)c12	TDP1 cell noCPT inconclusive, TDP1 cell CPT inconclusive
O=C(CC1(O)C(=O)N(CCc2ccccc2)c2ccc(Br)cc21)c1ccccc1O (stereo not drawn)	TDP1 cell noCPT 5.8µM, TDP1 cell CPT 5.2µM (no result: uPA surface inh, TDP1 inh)
Cc1sc2ncnc(Nc3ccc(N4CCOCC4)cc3)c2c1-c1ccccc1	TDP1 cell noCPT inconclusive, TDP1 cell CPT 16µM
O=C(COc1ccc2ccc(=O)oc2c1)N1CCc2ccccc21	none
COc1ccc(OC)c(C2CC(=O)c3c([nH]c(C(=O)OCc4ccc(C)cc4)c3C)C2)c1 (stereo not drawn)	TDP1 cell noCPT 0.65µM, TDP1 cell CPT 4.6µM (no result: uPA surface inh)
CCC(C)(C)n1nnnc1C(c1ccccc1)N1CCc2ccccc2C1 (stereo not drawn)	TDP1 cell noCPT 23.1µM, TDP1 cell CPT inconclusive
Cn1c(=O)c2c(nc(N3CCCCCC3)n2CCSc2nc3ccccc3o2)n(C)c1=O	TDP1 cell noCPT 23µM, TDP1 cell CPT 7.3µM
COC(=O)CN1C(=O)C(O)(CC(=O)c2ccc(C)cc2)c2cc(Br)ccc21 (stereo not drawn)	TDP1 cell CPT inconclusive
Cc1ccc(C)c(Cn2nnc3c(=O)[nH]c(C4CCN(S(=O)(=O)c5ccc(S(=O)(=O)NC6CC6)cc5)CC4)nc32)c1	TDP1 cell noCPT 18µM, TDP1 cell CPT inconclusive (no result: TDP1 inh)
COC(=O)c1[nH]c2c(c1C(=O)OC)CCc1ccccc1-2	none (no result: TDP1 inh)
CCN1CCN(CCCNC(=O)c2ccc3c(Cl)c4c(nc3c2)CCCC4)CC1	TDP1 cell noCPT 18µM, TDP1 cell CPT inconclusive

High-throughput results as filed in PubChem.
